From PubChem BioAssay (NCATS)
Inconclusive results are not listed. Values without a mark were called inactive. The source made the active and inactive calls. The call rests on the fitted dose curve; in most records, active means well fitted cell-killing curve with a large enough effect; inconclusive means small, poorly fitted or top-dose-only effect, or effect the other way; inactive means flat fitted curve, though single readings scatter.

assay: qHTS for Inhibitors of Ubiquitin-specific Protease USP2a Using CHOP2 as the Reporter: Cytotox Assay (AID 652170); conditions: HCT116 viability, CellTiter-Glo luminescence, 72 h; series mostly up to 46.1 µM; activity change, negative = cytotoxicity: at the top concentration; further: nearly all actives have a fitted effect of over 70% in size
Text: Homeostasis of cellular proteins is maintained through a combination of synthesis and degradation. The pathway that accounts for the majority of protein degradation is the ubiquitin-proteasomal pathway. Ubiquitin (Ub) is highly conserved in all cells and the generation of a multi-Ub chain typically targets proteins for degradation by the proteasome. However, ubiquitination is highly reversible and dynamic. Deubiquitination, the reverse process, is catalyzed through the action of enzymes referred to as isopeptidases or deubiquitinating enzymes (DUBs). This group of enzymes is collectively responsible for maintaining adequate pools of free ubiquitin and regulating the ubiquitination status of cellular proteins. The class of DUBs referred to as the ubiquitin-specific proteases (USP) family functions endoproteolytically to cleave Ub chains from a wide range of protein substrates. USP2a deubiquitinates fatty acid synthase (FASN) which has recently been identified as an emerging oncology target. To identify inhibitors of USP2a a cell-free qHTS assay was employed. Confirmed qHTS active compounds were tested for cytoxicity in HCT116 cells (human colon cancer cells) using the Cell Titer Glo luciferase-coupled ATP detection system from Promega. This assays monitors cell proliferation by quantitating the amount of ATP present by luciferase, which in the presence of ATP converts […]. A compound that inhibits cell proliferation would result in a decrease in luminescence. The data were normalized to control columns representing maximum signal (cells with DMSO) and background (no cells with DMSO). The cells were cultured in DMEM with 10% FBS and plated in white solid-bottom tissue-culture treated plates. NIH Molecular Libraries Probe Centers Network [MLPCN] NIH Chemical Genomics Center [NCGC] MLSCN Grant: MH079852 PI Name: Benjamin Nicholson, Progenra Inc, Malvern, PA
5 uL of HCT116 (600 cells/well) were plated into a 1536 well plate and then incubated for 6 hr at 37 deg C, 5% CO2. Compounds are added through pinning before the plate is incubated for 72 hr at 37 deg C, 5% CO2. Then, 3 uL of Cell Titer Glo is added, the plate is left at RT for 10 min, before luminescence is detected using the ViewLux.
Potency means the concentration at half of the fitted maximal effect.

Going from `COc1ccc(NC(=O)c2cc(-c3ccc(C)c(C)c3)nc3ccccc23)cc1` to `COc1cccc(NC(=O)c2cc(-c3ccc(C)c(C)c3)nc3ccccc23)c1`, the “activity change, negative = cytotoxicity” value falls from 11.9% to -20.9%.

Compared with `Cc1noc(C)c1S(=O)(=O)Nc1cnccc1C(=O)Nc1nc(-c2ccccc2)cs1`, `O=C(Nc1nc(-c2ccccc2)cs1)c1ccncc1NS(=O)(=O)c1cccnc1` is higher in “activity change, negative = cytotoxicity” value: 2.82% for the first, 14% for the second.

Going from `Cc1ccc(S(=O)(=O)Nc2cnccc2C(=O)Nc2ccc(-n3cncn3)cc2)cc1` to `Cc1ccc(NC(=O)c2ccncc2NS(=O)(=O)c2ccc(C)cc2)cc1`, the “activity change, negative = cytotoxicity” value falls from 18.3% to -20%.

Going from `CCOC(=O)c1csc(NC(=O)c2ccncc2NS(=O)(=O)c2ccc(C)cc2)n1` to `O=C(Nc1nc(-c2ccccc2)cs1)c1ccncc1NS(=O)(=O)c1ccc(N2CCCC2=O)cc1`, the “activity change, negative = cytotoxicity” value rises from -1.65% to 4.61%.

Compared with `Cc1ccc(-c2cc(C(=O)Nc3ccc(S(=O)(=O)N(C)C)cc3)c3ccccc3n2)cc1C`, `Cc1ccc(-c2cc(C(=O)Nc3ccccc3)c3ccccc3n2)cc1C` is lower in “activity change, negative = cytotoxicity” value: 19.9% for the first, -10.5% for the second.

First: O=C(Cc1nc2ccc(Cl)cc2[nH]1)Nc1ccc(S(=O)(=O)Nc2nccs2)cc1
Second: O=C(Nc1ccc(S(=O)(=O)Nc2nccs2)cc1)c1ccnc(-c2ccccc2)c1
The “activity change, negative = cytotoxicity” value of the first is lower: 2.72% for the first, 8.1% for the second.

First: O=C(Nc1ccc(S(=O)(=O)Nc2nccs2)cc1)C1CC(OCc2ccccc2)C1 (stereo not given)
Second: O=S(=O)(Nc1nccs1)c1ccc(Nc2nc(-c3ccccc3)cs2)cc1
The “activity change, negative = cytotoxicity” value of the first is higher: 9.98% for the first, -6.95% for the second.

Going from `O=C(Nc1ccc([S+](=O)([O-])Nc2nccs2)cc1)c1ccccn1` to `N#Cc1ccc(N[S+](=O)([O-])c2ccc(Nc3nc(-c4ccccc4)cs3)cc2)cc1`, the “activity change, negative = cytotoxicity” value rises from -7.26% to 11.4%.

Going from `Cc1cccc2c(C(=O)O)cc(Cl)nc12` to `Cc1ccc(-c2cc(C(=O)N3CCCCC3)c3ccccc3n2)cc1C`, the “activity change, negative = cytotoxicity” value falls from 30.1% to -10.5%.

First: COC(=O)c1ccccc1C(=O)Nc1nc(-c2ccccc2)cs1
Second: O=C(Nc1nc(-c2ccccc2)cs1)c1ccccc1-n1cnnn1
The “activity change, negative = cytotoxicity” value of the first is lower: 4.34% for the first, 22.9% for the second.

Compared with `N#Cc1cccc(S(=O)(=O)Nc2cnccc2C(=O)Nc2nc(-c3ccccc3)cs2)c1`, `Cc1ccc(S(=O)(=O)Nc2cncc(C(=O)Nc3nc(-c4ccccc4)cs3)c2)cc1` is higher in “activity change, negative = cytotoxicity” value: 9.46% for the first, 30.6% for the second.

First: COc1ccc(OC)c(C(=O)Nc2nc(-c3ccccc3)cs2)c1
Second: Cc1ccc(S(=O)(=O)N(C)c2ccccc2C(=O)Nc2nc(-c3ccccc3)cs2)cc1
The “activity change, negative = cytotoxicity” value of the first is lower: 2.09% for the first, 4.15% for the second.

Going from `Cc1ccc(S(=O)(=O)n2cc(C(=O)Nc3nc(-c4ccccc4)cs3)c3ccccc32)cc1` to `Cc1ccc(S(=O)(=O)Nc2ccccc2C(=O)Nc2ccc(-c3ccccc3)nn2)cc1`, the “activity change, negative = cytotoxicity” value rises from -24.7% to -14.1%.

First: Cc1ccc([S+](=O)([O-])n2cc(Cc3ccc(-c4ccccc4)cc3)c3ccccc32)cc1
Second: Cc1ccc(-c2cc(C(=O)Nc3ccccc3C)c3ccccc3n2)cc1C
The “activity change, negative = cytotoxicity” value of the first is higher: -2.29% for the first, -9.98% for the second.

Compared with `O=C(Nc1nc(-c2ccccc2)cs1)c1ccccc1S(=O)(=O)Nc1nccs1`, `Cc1ccc(S(=O)(=O)NCCC(=O)Nc2nc(-c3ccccc3)cs2)cc1` is lower in “activity change, negative = cytotoxicity” value: -17.1% for the first, -18.8% for the second.

Compared with `N#Cc1ccc(NS(=O)(=O)c2ccc(NC(=O)Cc3ccc(F)c(Cl)c3)cc2)cc1`, `N#Cc1ccc(NS(=O)(=O)c2ccc(NC(=O)Cc3ccc(Cl)c(Cl)c3)cc2)cc1` is lower in “activity change, negative = cytotoxicity” value: 18.9% for the first, 6.58% for the second.

For `O=S(=O)(Nc1nc(CN2CCOCC2)nc2sc3c(c12)CCC3)c1ccc2c(c1)OCCO2`, the “activity change, negative = cytotoxicity” value was 17%.

For `Cc1ccc(-c2csc(NC(=O)c3ccccc3NS(=O)(=O)c3ccc(C)cc3)n2)cc1`, the Potency was 16.6 µM (active).
For `Cc1ccc(S(=O)(=O)Nc2ccc(C(=O)Nc3nc(-c4ccccc4)cs3)c(Cl)c2)cc1`, the Potency was 14.8 µM (active).
For `O=c1[nH]c(CCl)nc2sc3c(c12)CCCC3`, the Potency was 10.5 µM (active).
With `O=C1CC(c2ccccc2)Cc2[nH]c(=O)c(-c3nc(-c4ccc(F)cc4)cs3)cc21` (stereo not given) the Potency was 4.18 µM (active).
With `Cc1ccc(S(=O)(=O)Nc2cc(F)c(F)cc2C(=O)Nc2nc(-c3ccccc3)cs2)cc1` the Potency was 2.96 µM (active).
With `Cc1ccc(S(=O)(=O)Nc2ccccc2C(=O)Nc2nc(-c3ccccc3)co2)cc1` the Potency was 5.9 µM (active).
For `Cc1ccc(S(=O)(=O)Nc2cc(C)ccc2C(=O)Nc2nc(-c3ccccc3)cs2)cc1`, the Potency was 14.8 µM (active).
